The nature of assay [1]: stimulators of nuclear beta-catenin in C2C12, primary screen, imaging, WNT3A-conditioned medium, mouse C2C12, NPC library (AID 1117326). To be noted: stronger effect = higher value.
Assay [2] in a line: stimulators of insulin release from INS-1E, primary screen, cell-based, 5 mM glucose, NPC library (AID 1117329;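 active means compound raises insulin release from rat beta cells at 5 mM glucose, no numeric limit stated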). To be noted: rat INS-1E insulin secretion, at 10 µM, stronger effect = higher value.
The nature of assay [3]: growth inhibition of GSK3B-pretreated HCT116 cells – cell-based, CellTiter-Glo, 0.2 to 20 µM (AID 1117336;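 active means compounds lowering colon cancer cell viability after pretreatment blocking the GSK3B kinase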). The following applies: HCT116 viability after GSK3B inhibitor, at 20 µM, stronger effect = higher value. In general terms: ATP-based viability assays read luminescence as a measure of living cells.
A short description of assay [4]: glucagon-like peptide 1 release enhancers, primary assay, NCI-H716 cell line, NPC library (AID 1117341;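 active means compound raises GLP1 secretion from the human gut endocrine cells, with no numeric limit stated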). The following applies: NCI-H716 cells, at 10 µM, stronger effect = higher value.
Assay [5] in a line: HCT116 colon cancer cell growth inhibition, primary screen, CellTiter-Glo luminescence, NPC library (AID 1117342;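 active means compounds that lower survival of HCT116 colon cancer cells in the luminescence readout, no numeric limit stated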). To be noted: at 20 µM (top of the series).
A short description of assay [6]: CellTiter-Glo luminescent readout of SW480 viability loss, NPC library primary (AID 1117343;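 active means compounds that lower viability of the colon cancer cells in the luminescence readout, with no numeric limit stated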). The following applies: CellTiter-Glo luminescence; at 20 µM (top of the series) unless noted.
Assay [7] is described as follows: decreased DLD-1 cellular survival, CellTiter-Glo luminescent readout, NPC compound collection, primary HTS (AID 1117346;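 active means compounds that lower survival of DLD-1 colon cancer cells in the luminescence readout, no cutoff given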). The following applies: DLD-1 viability, CellTiter-Glo luminescence; at 20 µM (top of the series).
Assay [8] is described as follows: sensitizers of A549 cells to miR-34 induction, primary screen, imaging, A549 dox-inducible miR-34, nuclei and caspase counts (AID 1347080;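 active means compounds whose cell count with miR-34 switched on is under 0.7 times the count with it off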). To be noted: A549 miR-34 inducible, Hoechst nuclei count, 48 h.
The nature of assay [9]: survival rescue of mitochondrial mutant cells in low glucose, primary screen, MELAS cybrids, Rieske KO mouse fibroblasts, CellTiter-Glo (AID 1508586;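 active means mean z-score across replicates of 1.96 or higher in either the MELAS or the Rieske mutant cell line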;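 further: z relative to plate mean and SD of compound and empty wells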).
Assay [10] has as its target NAD(+) hydrolase SARM1 (Homo sapiens) (UniProt Q6SZW1). The experiment in a line: SARM1 TIR NADase inhibitors, cell lysate, NAD-Glo luminescence (AID 1508614;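 active means compound whose remaining NAD level is above about 45 nM, limit read from the data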). The following applies: SAM-TIR HEK293T lysate NADase, at 1 µM, stronger effect = higher value.
The nature of assay [11]: viability rescue of complex I mutant cybrids, primary screen, cell-based, galactose medium, ATP luminescence (AID 1645843;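 active means z-score of at least 1.8 in each of two replicates, scored against plate mean and spread of sample wells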;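 further: positive z means more ATP and so rescue of galactose-driven cybrid death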). The following applies: complex I mutant cybrid cells, 72 h, stronger effect = higher value.
Assay [12] is described as follows: liver-stage malaria parasite growth inhibition, primary screen, cell-based, HepG2, luciferase luminescence, HepG2 viability (AID 624349; in the data active means parasite load remaining mostly below about 12%, no sharp cut-off; inactive means mostly above about 10%;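 further: 100% = mean of DMSO negative control wells on the same plate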). The following applies: P. berghei liver stage in HepG2, luciferase luminescence, concentration not given here; parasite load remaining: stronger effect = lower value; viability: measured here: HepG2 viability without parasites.
The nature of assay [13]: differential killing of epithelial or mesenchymal cells, primary screen, imaging, PC-3E GFP, TEM4-18 mCherry, co-culture (AID 1345086;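 active means compounds killing one labelled cell type while sparing the other, by normalised counts and ratio limits, not self-fluorescent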;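 further: cells exposed to compound for 72 h before imaging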;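 on red/green cell ratio (normalised): normalised mesenchymal count divided by normalised epithelial count so high means epithelial killing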). The following applies: imaging cell counts, at 1 µM.
Assay [14] in a line: inhibition of endothelial tube formation, primary screen, imaging, VEGF stimulated, CD31 staining, tube area, NPC library (AID 1117340;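 active means compound that reduces growth-factor-driven endothelial tube area in a mixed cell culture, no cutoff stated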). The following applies: VEGF-stimulated ADSC/ECFC co-culture, at 10 µM, stronger effect = higher value.
Where [15] appears, read: stronger effect = lower value, cell number ratio, induced over uninduced.
[16] abbreviates: measured here: relative caspase fold change +Dox/-Dox.
The mark [17] stands for this setting: measured here: total cells with miR-34 induction, stronger effect = lower value.
[18] abbreviates: measured here: total cells without miR-34 induction.
The mark [19] stands for this setting: MELAS cybrid survival, CellTiter-Glo 48 h, stronger effect = higher value.
[20] abbreviates: Rieske KO mouse fibroblast survival, CellTiter-Glo 72 h.

Where “and” joins values, the source holds several entries; their conditions need not be identical. Identical values can stand only once. Calls of active or inactive are those of the source. Unless noted, no stated cut-off is given here; in the data, active means nuclear beta-catenin stimulation mostly above about 4.2% (no sharp cut-off); inactive means mostly below about 10%.

NAD(+) hydrolase SARM1 (Homo sapiens), sequence (Q6SZW1 whole entry, looked up): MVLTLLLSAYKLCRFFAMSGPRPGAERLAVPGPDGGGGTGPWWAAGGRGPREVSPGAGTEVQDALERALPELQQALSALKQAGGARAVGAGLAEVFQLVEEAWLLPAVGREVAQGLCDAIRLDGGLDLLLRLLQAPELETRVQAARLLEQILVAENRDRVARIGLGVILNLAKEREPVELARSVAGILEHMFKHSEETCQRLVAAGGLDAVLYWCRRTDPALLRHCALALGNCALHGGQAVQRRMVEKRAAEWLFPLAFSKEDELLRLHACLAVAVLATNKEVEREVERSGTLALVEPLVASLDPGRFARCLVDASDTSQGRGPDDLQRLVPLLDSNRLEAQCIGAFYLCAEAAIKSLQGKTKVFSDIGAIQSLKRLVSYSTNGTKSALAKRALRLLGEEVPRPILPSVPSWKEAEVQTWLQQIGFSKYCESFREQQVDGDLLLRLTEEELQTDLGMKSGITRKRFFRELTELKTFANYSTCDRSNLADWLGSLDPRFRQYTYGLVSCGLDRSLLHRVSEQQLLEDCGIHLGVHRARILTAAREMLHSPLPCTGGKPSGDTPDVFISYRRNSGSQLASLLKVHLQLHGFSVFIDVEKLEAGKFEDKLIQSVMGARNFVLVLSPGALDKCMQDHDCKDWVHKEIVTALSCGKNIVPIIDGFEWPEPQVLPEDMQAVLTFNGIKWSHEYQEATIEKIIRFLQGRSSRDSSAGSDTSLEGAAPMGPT

With `Cc1cc(-c2ccc(N=Nc3c(S(=O)(=O)O)cc4cc(S(=O)(=O)O)cc(N)c4c3O)c(C)c2)ccc1N=Nc1c(S(=O)(=O)O)cc2cc(S(=O)(=O)O)cc(N)c2c1O`, the nuclear beta-catenin stimulation in [1] (at 10 µM) was -3.5% (inactive); in [1] (stimulation, at 2 µM), -1.8%. For the same compound, in assay [2], the insulin secretion stimulation was 2.95% (inactive). In addition, the viability decrease in assay [3] was 35.2% (inactive). For the same compound, the GLP1 secretion stimulation in [4] is -8.7% (inactive). Besides, the inhibition of viability in assay [5] was 22.2% (inactive). Also, the viability decrease (inhibition) in [6] is 37.9% (inactive); in assay [7], 23.9% (inactive).
In the case of `O=C(O)c1cc(N=Nc2ccc(O)c(C(=O)O)c2)ccc1O`, the nuclear beta-catenin stimulation is 1.3% (inactive) in [1] (at 10 µM) and 8.5% in assay [1] (stimulation, at 2 µM). For the same compound, the insulin secretion stimulation in assay [2] is 0.9% (inactive). The viability decrease in assay [3] was 15.9% (inactive). Further, the inhibition of viability in assay [5] was 20.6% (inactive). For the same compound, the viability decrease (inhibition) in assay [6] was -10.4% (inactive); in [7], 18.3% (inactive). Moreover, the fold change in assay [8] (setting [15]) is 0.936 (inactive) and 1.24 (inactive); in assay [8] (setting [16]), 0.766 and 0.877. The cell count in [8] (setting [17]) was 9060 and 9000; in assay [8] (setting [18]) it was 9680 and 7270. Further, the z-score is -0.277 (inactive) in [9] (setting [19]) and -0.199 in assay [9] (setting [20]). In addition, in assay [10], the remaining NAD is 10 nM (inactive).
With `C=CC(C)(O)CCC=C(C)CCC=C(C)C` (configuration not stated), the nuclear beta-catenin stimulation in assay [1] (at 10 µM) is 2.7% (inactive); in assay [1] (stimulation, at 2 µM) it was -0.9%. Moreover, the insulin secretion stimulation in [2] was -0.2% (inactive). Also, the GLP1 secretion stimulation in [4] was 9.7% (inactive).
With `Cc1cccc(Nc2cc(Cl)nc(SCC(=O)O)n2)c1C`, the nuclear beta-catenin stimulation in [1] (at 10 µM) was -0.3% (inactive); in assay [1] (stimulation, at 2 µM), 0.2%. In [2], the insulin secretion stimulation is -0.2% (inactive). Further, in assay [4], the GLP1 secretion stimulation is -3.8% (inactive). Besides, the z-score was -0.392 (inactive) in [9] (setting [19]), -0.362 in assay [9] (setting [20]) and 0.215 (inactive) in [11].
One may read the viability as a read-out of living cells in per cent, often relative to untreated cells. Consider `CC(=O)N(CC(O)CN(C(C)=O)c1c(I)c(C(=O)NCC(O)CO)c(I)c(C(=O)NCC(O)CO)c1I)c1c(I)c(C(=O)NCC(O)CO)c(I)c(C(=O)NCC(O)CO)c1I` (configuration not stated), for which the parasite load remaining in assay [12] was 80.7% (inactive). In assay [12], the viability amounted to 90.6%. Further, the nuclear beta-catenin stimulation was 0.8% (inactive) in assay [1] (at 10 µM) and 1.9% in assay [1] (stimulation, at 2 µM). The insulin secretion stimulation in assay [2] is 0.95% (inactive). Moreover, the GLP1 secretion stimulation in [4] is 2% (inactive). Moreover, the red/green cell ratio (normalised) in assay [13] (actives lie on both sides, counts scaled to control wells, 1 = unselective) was 1.05 (inactive). The normalised cell number in [13] (measured here: epithelial PC-3E GFP cell survival) amounted to 1; in assay [13] (measured here: mesenchymal TEM4-18 mCherry cell survival) it was 1.05. Besides, the figures for the fold change in [8] (setting [15]) and in [8] (setting [16]) were 0.892 (inactive) and 0.943, respectively. Also, the cell count is 8820 in assay [8] (setting [17]) and 9890 in assay [8] (setting [18]). Besides, the z-score in assay [9] (setting [19]) was 0.435 (inactive); in assay [9] (setting [20]) it was -0.343. The remaining NAD in assay [10] was 10 nM (inactive).
In the case of `CCCCN1CCCC1C(=O)Nc1c(C)cc(C)cc1C` (configuration not stated), the nuclear beta-catenin stimulation in assay [1] (at 10 µM) is 1% (inactive); in [1] (stimulation, at 2 µM), -0.4%. Besides, in assay [2], the insulin secretion stimulation was 0% (inactive). For the same compound, the GLP1 secretion stimulation in assay [4] was -3.8% (inactive).
Take `FC(F)(F)C(F)(F)C(F)(F)C(F)(F)C(F)(F)C(F)(F)C(F)(F)C(F)(F)Br`: the nuclear beta-catenin stimulation in assay [1] (at 10 µM) was -0.6% (inactive); in [1] (stimulation, at 2 µM), 11.4%. For the same compound, the viability decrease in [3] was 8.2% (inactive). Also, the tube area decrease in assay [14] is -4.5% (inactive). In addition, the inhibition of viability in assay [5] was 12.1% (inactive). In addition, the viability decrease (inhibition) in assay [6] is -4.8% (inactive); in assay [7] it was 7.2% (inactive).
Regarding `Cc1cc(O)c2c(O)c3c(O)cccc3cc2c1`, the nuclear beta-catenin stimulation in assay [1] (at 10 µM) is 6.3% (inactive); in [1] (stimulation, at 2 µM), 4.6%. The viability decrease in assay [3] was 97% (active). In addition, in [14], the tube area decrease is 67.8% (active). In [5], the inhibition of viability is 90.6% (active). For the same compound, the viability decrease (inhibition) in assay [6] was 95.1% (active); in assay [7] it was 95.3% (active).
